Hits are enriched below; roughly 4.6% of the tested compounds scored in any of these assays.
D1 ag – agonists of human D1 dopamine receptor; AID 504660; activation, % at 2 µM; HEK293 T-REx D1 cells, calcium flux, agonist mode; actives 1% (n = 360,000); P21728; also: 0% is about no effect
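Tetracycline-induced HEK293 TREx D1 cells, force-coupled to calcium signalling, were dye-loaded with a no-wash calcium kit. Compound was pin-added after a 10 s baseline. Fluorescence was read kinetically at 1 cycle/s for 180 s, with calcium rises flagged as agonism.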
TRHR PAM – TRH receptor (human) allosteric enhancement; P34981; TRHR cells, fluo-8 calcium fluorescence, EC20 TRH enhancement; enhancement, % at 2 µM; actives 0.66% (n = 360,000); in the data active = enhancement above about 30%; also: 0% is about no effect
Target sequence (P34981 whole entry, looked up): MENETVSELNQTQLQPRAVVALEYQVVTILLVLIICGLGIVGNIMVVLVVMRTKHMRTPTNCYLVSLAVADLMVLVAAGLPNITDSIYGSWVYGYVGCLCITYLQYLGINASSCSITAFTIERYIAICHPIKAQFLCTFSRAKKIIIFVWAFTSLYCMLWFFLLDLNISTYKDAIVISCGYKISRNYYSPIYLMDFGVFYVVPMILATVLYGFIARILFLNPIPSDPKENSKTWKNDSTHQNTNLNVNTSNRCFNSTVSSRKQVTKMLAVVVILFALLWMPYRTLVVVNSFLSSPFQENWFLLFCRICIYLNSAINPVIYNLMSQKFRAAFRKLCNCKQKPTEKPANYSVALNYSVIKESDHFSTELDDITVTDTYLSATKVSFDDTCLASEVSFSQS
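Enhancer read-out: after compound pinning and an initial kinetic agonist-mode read, an EC20 of TRH (10 nM final) was injected and fluo-8 calcium signal (Ex 480/Em 530) followed at 1 s/cycle for 100 cycles in TRHR-expressing cells.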
TRHR agonist – activates the human TRH receptor. activation, % at 2 µM. AID 493084. P34981. TRHR cells, calcium flux fluo-8, FDSS agonist mode. actives 0.18% (n = 360,000); also: 0% is about no effect
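Read-out: compound-evoked intracellular calcium rise in TRHR cells, fluo-8 dye, kinetic FDSS fluorescence at 1 s/cycle following a 10-cycle baseline. Cells cultured overnight before dye loading (30 min–1.5 h, RT).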
D1 antagonist – human D1 dopamine receptor antagonism. P21728. HEK293 TREx D1 cells, calcium flux, dopamine EC80; stronger effect = lower value. activity change, negative = inhibition, % at 10 µM. actives 3.2% (n = 360,000). AID 504652; in the data active = activity change below about -30%; also: % is scaled to controls: 0 for no effect and ±100 for the full control effect
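Calcium flux readout: force-coupled, inducible Hek293 Trex D1 line, cells induced overnight at 30 C with tetracycline, dye-loaded 30–90 min at RT. Antagonism scored against EC80 dopamine challenge given 180 s after compound.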
D1 PAM – human D1 dopamine receptor positive modulation. potentiation, % at 10 µM. P21728. actives 0.036% (n = 360,000). HEK293 TREx D1 cells, calcium flux, dopamine EC20 potentiation; in the data active = potentiation above about 30%; also: 0% is about no effect
Epigenetic derep – derepresses silenced GFP reporter in murine cells | Potency, µM (titrated, usually from 53.9 µM), for inactives: at the top dose GFP activation, hits mostly activators | actives 0.2% (n = 280,000) | murine LDR cells, GFP reporter derepression, 30 h; active = well fitted activation curve with a large enough effect; inconclusive = small, poorly fitted or top-dose-only effect; also: potency is read from the fitted curve at half-maximal effect; % of control where 0% means no effect; nearly all actives have a fitted effect of over 60% in size
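Readout is the number of GFP-expressing murine LDR cells, counted by cytometry following washing. Cells were treated with compound for 30 h at 37 C; the stably integrated CMV-GFP locus is normally silent.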
* hit, by the source's call; u = inconclusive; x = no result shown; ! = not active in a repeat; [ ] = dose if it differs, or a comment. Rule as the data show it, unless noted: active = activation above about 30%; inactive = the rest.

SMILES | D1 ag | TRHR PAM | TRHR agonist | D1 antagonist | D1 PAM | Epigenetic derep
O=C(Nc1c(C(=O)O)oc2ccccc12)c1ccc(C(F)(F)F)cc1 | 3 | -3 | 0 | 4 | 2 | 0%
Cc1csc(CNc2ncnc3ccc(-c4ccco4)cc23)c1 | -1 | -8 | 0 | -39* | -9 | x
COc1ccc(S(=O)(=O)N2c3ccccc3OCC2C(C)(C)C)cc1 (centres undefined) | 4 | -4 | 1 | -63* | -8 | 1%
CCOc1ccccc1CN1CCC(CO)(CCOc2ccccc2)CC1 | 30* | 5 | 0 | 16 | -1 | -3%
Cc1cccc(NS(=O)(=O)c2ccc3c(c2)C(C)(C)C(=O)N3C)c1 | 2 | -7 | 0 | 14 | -9 | -1%
COCCCNC(=O)N1CCN(c2nnc(C)c3c(C)n(-c4ccc(Cl)cc4)nc23)CC1 | 0 | -4 | 0 | -16 | -4 | 0%
Cc1cc(=O)c(C(=O)O)nn1-c1cccc(C(F)(F)F)c1 | -1 | -1 | 0 | 13 | -3 | x
CCC(Oc1ccccc1F)C(=O)Nc1c(C(=O)c2ccccc2)oc2ccccc12 (centres undefined) | 17 | -10 | 1 | 7 | -1 | 0%
COc1ccc(C(=O)N=C2SC3CS(=O)(=O)CC3N2Cc2ccc(OC)c(OC)c2)cc1 (centres undefined) | 7 | -2 | 1 | -10 | 2 | x
Cc1ccccc1OCC(=O)Nc1sc2c(c1C(=O)OC(C)C)CCCC2 | 45* | 4 | -1 | 4 | 2 | 0%
O=C(NCC1(N2CCOCC2)CCCCC1)c1cccc(S(=O)(=O)Nc2ccc(F)cc2)c1 | 2 | -3 | 1 | 11 | -2 | x
COc1ccc(OCCOc2ccc(N(C)S(=O)(=O)c3ccccc3)cc2)cc1 | 42* | 6 | 4 | -27 | -2 | x
CC(C)C(=O)Nc1ccc2nc(SCC(=O)N3CCc4ccccc43)sc2c1 | 10 | 5 | -3 | 24 | 2 | -3%
COc1ccc(C(=O)Nc2ccc(NC(=O)CSc3nnc(-c4ccncc4)n3C)cc2)cc1 | 3 | 3 | 1 | 8 | 0 | x
CCOc1ccc(Nc2cc(C)nc(-n3nc(C)cc3C)n2)cc1 | 1 | -7 | -1 | -33* | -5 | 1%
CCn1nc(C)c(CNC(=O)c2ccc(OC3CCN(Cc4ccccn4)CC3)cc2)c1C | 5 | 3 | 1 | -34* | -6 | x
Cc1cc(-c2cc(C(=O)NCc3ccccc3)on2)nc(NCC2CC2)n1 | 11 | 4 | 1 | 7 | -3 | 1%
COc1ccc2cc(C(=O)NCc3ccccc3CN3CCCC3)ccc2c1 | 3 | -1 | 1 | -64* | -15 | x
CCNC(=S)NNC(=O)c1cc(-c2ccccc2C)nc2ccccc12 | 1 | -7 | -1 | -11 | 5 | 0%
COCCNC(=S)N1CCC(c2nc(-c3ccc(N(C)C)cc3)no2)CC1 | 17 | -3 | 0 | -22 | -4 | -2%
Cc1c(C(=O)Nc2cccc(Cl)c2)sc2nc3n(c(=O)c12)N=C(c1cccc(Br)c1)CS3 | 2 | 22 | 0 | 4 | -1 | -1%
CCSc1nnc2c(n1)OC(c1ccc(OC)c(OC)c1)N(C(C)=O)c1ccccc1-2 (centres undefined) | -2 | 7 | -1 | -30* | 2 | -1%
Cc1nc(N2CCN(c3ccccn3)CC2)c2c(C)c(C(=O)Nc3ccccc3F)sc2n1 | 0 | -4 | 0 | -14 | -3 | 5%
O=C(COCc1cc(-c2cccs2)on1)NCc1cccc(Cl)c1 | 8 | -3 | 0 | -21 | -1 | 0%
CCN1CCN(C(=O)c2cnn(-c3cccc(C)c3)c2C2CCN(C(=O)OC(C)(C)C)CC2)CC1 | 0 | 16 | 2 | 2 | -4 | 0%
SMILES | D1 ag | TRHR PAM | TRHR agonist | D1 antagonist | D1 PAM | Epigenetic derep
CCc1ccc2oc(C(=O)Nc3nonc3CC)c(C)c2c1 | 7 | -25 | -1 | -38*! | -9 | -2%
O=C(Nc1sc2c(c1C(=O)NCc1ccco1)CCCC2)c1cc(=O)c2ccccc2o1 | 1 | 4 | 0 | 3 | 1 | u
CC(=O)Nc1ccc2c(c1)CN(c1cc(C)ccc1C)CO2 | 9 | -3 | 0 | -37* | -2 | 0%
Cc1sc2ncn(CC(=O)NCC3COc4ccccc4O3)c(=O)c2c1S(=O)(=O)N1CCCCC1 (centres undefined) | 2 | -11 | -1 | -37* | 2 | 2%
COc1ccc(NS(=O)(=O)c2ccc(NC(=O)C3CC3)cc2)cc1 | 12 | -18 | 0 | -87* | -12 | x
O=C(O)CCc1cc(I)c(Oc2ccc(O)c(I)c2)c(I)c1 | 85* | 13 | 2 | 0 | -9 | 2%
Cc1ccc(CNC(=O)C2CCN(S(=O)(=O)c3c(C)noc3/C=C/c3ccccc3F)CC2)o1 | 18 | -1 | 1 | 17 | 3 | -1%
COc1ccc(NC(=O)c2[nH]nc3c2CSc2ccccc2-3)c(OC)c1 | -1 | -6 | 0 | -3 | -4 | 1%
COc1ccc(CNC(=O)c2c(C)cc(=O)oc2C)cc1 | 1 | 1 | 1 | -33* | 0 | -1%
COc1ccc(NC(=O)CSc2nc3ccccc3c(=O)n2CCCN2CCOCC2)c(OC)c1 | 4 | 4 | -1 | -33* | -7 | 1%
COc1ccc(NC(=O)CN2C(=O)C3(SCC(=O)N3c3cccc(OC)c3)c3ccccc32)cc1 (centres undefined) | 1 | -15 | 0 | 0 | -5 | -1%
COc1cccc(CNS(=O)(=O)c2c(C(=O)N3CCC(C)CC3)c(C)n(C)c2C)c1 | -1 | -6 | 0 | 12 | 0 | -3%
C[C@@H](NC(=O)c1nc[nH]c1C(=O)OCc1ccccc1)c1ccccc1 | -2 | 2 | -1 | x | -6 | x
O=C(/C=C/c1ccc(Cl)cc1Cl)NCCSCc1ccccc1 | 6 | -3 | 2 | -46* | -10 | 0%
CCNC(=S)NNC(=O)c1cc(-c2cccc(OC)c2)nc2ccccc12 | 2 | -9 | -1 | -2 | -3 | 0%
Cc1[nH]nc(SCC(=O)NCc2ccc(F)cc2)c1[N+](=O)[O-] | -1 | -8 | -1 | -40* | -6 | 1%
COc1ccc(C2/C=C\CN(C(=O)C3CC3)[C@H](Cc3ccccc3)C(=O)N2Cc2ccc(F)cc2)cc1 (some centres undefined) | 2 | -5 | 0 | -15 | -6 | 1%
CN(C)c1ccc(C(=O)NN2C(=O)c3ccccc3C2=O)cc1 | 0 | 0 | 0 | -32* | -4 | 3%
COc1cc(/C=N/Nc2nn3cnnc3c3ccccc23)ccc1O | 0 | -3 | 0 | -8 | -6 | 0%
